Test system: Vero E6 infected with SARS-CoV-2
Assay: inhibition of SARS-CoV-2 cytopathic effect; higher = more antiviral protection, active = above 15
Settings: 48 h

Measured: inhibition of SARS-CoV-2 cytopathic effect

O=C(OCCOCCO)c1ccccc1Nc1cccc(C(F)(F)F)c1 [etofenamate]
inactive: 1 nM 1.16% | 8.33 nM -1.53% | 100 nM 0.55% | 833.33 nM -0.46% | 10000 nM -2.39%

COC(c1ccccc1)(c1ccccc1)[C@H](Oc1nc(C)cc(C)n1)C(=O)O [ambrisentan]
inactive: 1 nM -4.05% | 8.33 nM -0.7% | 100 nM -1.38% | 833.33 nM -0.18% | 10000 nM -3.02%

O=C1N[C@@H]2[C@@H](O)[C@@H](O)[C@H](O)[C@@H](CO)N2C1=O [kifunensine]
inactive: 1 nM 0.31% | 8.33 nM 1.46% | 100 nM 3.44% | 833.33 nM 4.14% | 10000 nM 14.9%

CS(=O)(=O)c1ccc(-c2cc(Br)sc2-c2ccc(F)cc2)cc1
inactive: 1 nM 3.29% | 8.33 nM -0.45% | 100 nM -5.25% | 833.33 nM -3.46% | 10000 nM -5.5%

CCCN[C@H]1CCc2nc(N)sc2C1 [pramipexole]
inactive: 1 nM -2.43% | 8.33 nM -0.27% | 100 nM -3.37% | 833.33 nM -2.16% | 10000 nM -1.54%

c1ccc(N2CCN(Cc3nc4ccccc4[nH]3)CC2)nc1
inactive: 1 nM 3.44% | 8.33 nM 2.21% | 100 nM -0.12% | 833.33 nM 0.36% | 10000 nM -0.76%

C[C@H]1O[C@@H](O[C@H]2CC[C@@]3(C)[C@H](CC[C@@H]4[C@@H]3C[C@@H](O)[C@]3(C)[C@@H](C5=CC(=O)OC5)CC[C@]43O)C2)C[C@H](O)[C@@H]1O[C@H]1C[C@H](O)[C@H](O[C@H]2C[C@H](O)[C@H](O[C@@H]3O[C@H](CO)[C@@H](O)[C@H](O)[C@H]3O)[C@@H](C)O2)[C@@H](C)O1 [deslanoside]
inactive: 1 nM -1.34% | 8.33 nM -4.74% | 100 nM -14.1% | 833.33 nM -18.9% | 10000 nM -20.6%

COc1cc(N)c(Cl)cc1C(=O)OCCCN1CCCCC1
inactive: 1 nM 3.12% | 8.33 nM -0.29% | 100 nM 3.25% | 833.33 nM 4.22% | 10000 nM 1.72%

CO[C@@H](C(=O)N1Cc2[nH]nc(NC(=O)c3ccc(N4CCN(C)CC4)cc3)c2C1)c1ccccc1 [danusertib]
inactive: 1 nM 2.82% | 8.33 nM 2.41% | 100 nM -1.12% | 833.33 nM -0.08% | 10000 nM -3.74%

CCOC1O[C@H]([C@@H](COCc2ccccc2)OCc2ccccc2)[C@H](OCc2ccccc2)[C@H]1O (stereo not given in full) [tribenoside]
inactive: 1 nM -7.21% | 8.33 nM -1.54% | 100 nM -0.86% | 833.33 nM 0.08% | 10000 nM 1.9%

Cc1csc(-c2nnc(Nc3ccc(Oc4ncccc4-c4ccnc(N)n4)cc3)c3ccccc23)c1
inactive: 1 nM -1.03% | 8.33 nM -3.23% | 100 nM -5.41% | 833.33 nM -4.07% | 10000 nM -4.59%

CC(=O)N1CC[N+](C)(C)CC1 [4-acetyl-1,1-dimethylpiperazinium]
inactive: 1 nM 0.03% | 8.33 nM -1.23% | 100 nM 0.82% | 833.33 nM 1.13% | 10000 nM 0.5%

CCOC(=O)C1=C[C@]2(CC)CCCN3CCc4c(n1c1ccccc41)[C@@H]32 [vinpocetine]
inactive: 1 nM -3.18% | 8.33 nM 0.85% | 100 nM 4.53% | 833.33 nM 1.98% | 10000 nM -1.06%

C[C@@H](O)[C@H]1C(=O)N2C(C(=O)O)=C(S[C@@H]3CN[C@H](CNS(N)(=O)=O)C3)[C@H](C)[C@H]12 [doripenem]
inactive: 1 nM -0.14% | 8.33 nM 0.27% | 100 nM -2.53% | 833.33 nM -0.35% | 10000 nM 0.46%

CCCCC[C@H](O)/C=C/[C@H]1[C@H](O)CC(=O)[C@@H]1CCCCCCC(=O)O [alprostadil]
inactive: 1 nM 1.09% | 8.33 nM 3.65% | 100 nM 0.04% | 833.33 nM -3.27% | 10000 nM 0.55%

N#Cc1nn(-c2c(Cl)cc(C(F)(F)F)cc2Cl)c(N)c1[S+]([O-])C(F)(F)F (stereo not given) [fipronil]
inactive: 1 nM 0.34% | 8.33 nM 3.14% | 100 nM 1.21% | 833.33 nM 3.8% | 10000 nM 3.66%

CN1CCN(CCc2ccc(Cl)c(Cl)c2)CC1
inactive: 1 nM 0.05% | 8.33 nM 3.18% | 100 nM -0.38% | 833.33 nM 0.92% | 10000 nM -1.14%
